# Source: PubChem (National Center for Advancing Translational Sciences (NCATS))
# Shown are actives, neighbours in structure and some others; about 14% of the full set was active somewhere.
# AID923: qHTS Assay for Allosteric/Competitive Inhibitors of Caspase-1: Spectroscopic Profiling in AFC Spectral Region | compound fluorescence, AFC spectral region (405/520 nm) | Potency, µM (titrated, usually from 57.5 µM), for the others: top-dose fluorescence increase, actives largely listed as activators | actives 1.1% (n = 75,000); further: potency means the concentration at half of the fitted maximal effect; 0% is about no effect
#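 Compound autofluorescence profiled at 405 nm ex/520 nm em during kinetic caspase 1 run (50 nM enzyme, 5 uM Ac-WEHD-AFC, HEPES pH 7.5, 10 mM DTT). Titration up to 57 uM; baseline from regression intercept, normalized to AFC standard curve.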
# HSD17B inh: inhibitors of human HSD17B10 dehydrogenase | Q99714 | recombinant HSD17B10, NADH fluorescence kinetic | Potency, µM (highest dose often 57.1 µM), for inactives: at the top dose activity change, negative = inhibition, actives largely listed as inhibitors | actives 7.6% (n = 75,000) | AID 893;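 further: the protocol describes HADH2 (HSD17B10) and not the HSD17B4 of the title; potency means the concentration at half of the fitted maximal effect; on the % scale 0 is the no-effect control and ±100 the full control effect; nearly all actives have a fitted effect of over 70% in size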
#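 Activity followed as NADH fluorescence increase (ex 360, em 450 nm) every 30 seconds for 4 min, using final 90 uM beta-hydroxybutyryl CoA and 1 mM NAD+. Recombinant His-tagged enzyme, 20 nM, pH 9.0 Tris buffer, 15 min compound preincubation.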
# 4-MU autofl: 4-MU region autofluorescence. actives 11% (n = 59,000). compound autofluorescence, 340/450 nm, 4-MU equivalents; hits give high values. AID 589. max dye-equivalent concentration, M; in the data active means max dye-equivalent concentration above about 10 nM; inconclusive means mostly about 1.1 nM to 9.6 nM
#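 Compounds in 100 mM Tris, pH 8.0, sat 15 min at room temperature before fluorescence was read at 340 nm excitation/450 nm emission; a per-plate six-point 4-MU standard curve converted signals to dye-equivalent concentration at each compound concentration.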
# HADH2 inh: inhibitors of human HADH2 dehydrogenase; Q99714; recombinant HADH2, NADH fluorescence, beta-hydroxybutyryl-CoA; Potency, µM (highest dose often 57.1 µM), inactives show top-dose activity change, negative = inhibition, hits mostly inhibitors; actives 3.4% (n = 73,000); AID 886; further: potency means the concentration at half of the fitted maximal effect; on the % scale 0 is the no-effect control and ±100 the full control effect; nearly all actives have a fitted effect of over 60% in size
# Target sequence (Q99714 whole entry, looked up, one chain of several): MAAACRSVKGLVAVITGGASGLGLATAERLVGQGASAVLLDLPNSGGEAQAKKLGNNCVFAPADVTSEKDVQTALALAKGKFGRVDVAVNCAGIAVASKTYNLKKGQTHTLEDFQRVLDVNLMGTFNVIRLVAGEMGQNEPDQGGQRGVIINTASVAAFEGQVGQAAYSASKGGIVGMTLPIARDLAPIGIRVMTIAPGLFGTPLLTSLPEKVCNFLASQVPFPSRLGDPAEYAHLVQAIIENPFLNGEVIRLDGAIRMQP
#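 His-tagged recombinant enzyme from E. coli, 20 nM, preincubated 15 min RT with compound; reaction started with 1 mM NAD+ and 90 uM beta-hydroxybutyryl-CoA in 100 mM Tris-HCl pH 9.0. NADH fluorescence (ex 360/em 450) read over 4 min; last-minus-first difference.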
# CRE Fsk mod: alters forskolin-stimulated CRE reporter signaling in CHO cells; CHO CRE-bla reporter (cAMP response element driving beta-lactamase), forskolin EC10, beta-lactamase ratio; actives 2.5% (n = 71,000); Potency, µM (titrated, usually from 38.2 µM), inactives show top-dose activity change, negative = inhibition, hits mostly activators; active means well fitted activation curve with a large enough effect in the signal ratio, with a control signal flat, not every such curve was filed as active; inconclusive means small, poorly fitted or top-dose-only effect, or effect the other way, or a change in a side signal; the % refers to the signal ratio; further: potency means the concentration at half of the fitted maximal effect; % of control where 0% means no effect
#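 Reporter-gene assay: CHO cells with beta-lactamase behind cAMP responsive elements, co-treated with compound and EC10 NKH 477 for 3 hours at 37 degrees Celsius. Activity came from the 460/530 nm CCF4 emission ratio.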
# A350 autofl: compound fluoresces in the Alexa 350 spectral region | Compound autofluorescence, 340/450 nm, Alexa 350 dye-equivalents; hits give high values | max dye-equivalent concentration, M | actives 11% (n = 59,000) | AID 590; in the data active means max dye-equivalent concentration above about 10 nM; inconclusive means mostly about 1.1 nM to 9.6 nM
# The depositor's hits bear a star; i = inactive; ? = inconclusive; nt = no result shown; ! = a repeat was not active; [ ] = another dose, or the depositor's remark. Unless noted, the call rests on the fitted dose curve; in most records, active means well fitted curve in the direction sought with a large enough effect; inconclusive means small, poorly fitted or top-dose-only effect, or another doubt; inactive means no such curve, though single readings can be large; an effect the other way counts as inactive or inconclusive.
SMILES,AID923,HSD17B inh,4-MU autofl,HADH2 inh,CRE Fsk mod,A350 autofl
CC[N+](CC)(CC)CCOc1cccc(OCC[N+](CC)(CC)CC)c1OCC[N+](CC)(CC)CC,-3.8%[25.7 µM],-4.1%[25.6 µM],1.02e-08M*!,-7.9%[25.6 µM],5.1%[17.1 µM],1.32e-08M*!
COc1ccc2oc(C(=O)C3CC3)c(N)c2c1,1.2%,?,7.17e-08M*,-20.7%,18.8%,7.19e-08M*
c1cncc(-c2nc(-n3ccnc3)c3ccccc3n2)c1,2.3%,0.6%,i,-3.9%,?,i
CCn1c(COc2ccccc2)nnc1SCC(=O)C(C)(C)C,-1.2%,1.6%,i,13.2%,?,i
CCN1CCCC1CNC(=O)c1cc2c(-c3ccc(Cl)cc3)nn(C)c2s1 (centres undefined),0.1%,25.1µM*,nt,?,?,nt
C/C=C/CSc1nc2c(c(=O)[nH]c(=O)n2C)n1C(C)C,0.7%,4.0%,1.77e-08M*,-8.6%,?,1.96e-08M*
Cc1cc(N)n(-c2nc(-c3cccnc3)nc3ccccc23)n1,0.1%,-28.4%,?,-4.6%,7.94µM*,?
CC(C)(C)CNCCO,3.3%[11.5 µM],0.6%[11.4 µM],i,-6.4%[11.4 µM],10.5%[7.6 µM],i
CCOC(=O)c1oc2ccccc2c1NC(=O)c1ccc2c(c1)OCO2,0.0%,?,2.96e-08M*,i,?,3.76e-08M*
CCCn1c(-c2ccc(F)cc2)nc2c(NCCCN(C)C)nc(C)nc21,0.5%,25.1µM*,nt,?,9.5%,nt
CC(C)n1c(=S)[nH]c2c1c(=O)[nH]c(=O)n2C,0.6%,-16.7%,?,0.631µM*,?,?
C[N+](C)(C)CC(=O)N/N=C\c1c(O)ccc2ccccc12,20.4%[11.5 µM],5.1%[11.4 µM],i,1.8%[11.4 µM],11.9%[7.6 µM],i
COC(=O)c1sccc1NC(=O)c1ccncc1,-1.6%,30.1%,i,14.8%,10µM*,i
COC(=O)c1ccc(C(NC(=O)OCc2ccccc2)/C(=C/[C@@H](C)C(=O)NCc2ccc(S(C)(=O)=O)cc2)c2cccnc2)cc1 (some centres undefined),2.6%,10.0%,nt,-2.2%,-6.2%,nt
COC(=O)c1ccccc1COn1c(=O)c[n+]([O-])c2ccccc21,0.4%,-24.4%,3.71e-08M*,7.4%,6.0%,3.56e-08M*
COCCNc1ncnc2ccc(-c3ccoc3)cc12,13.7%,31.6µM*,6.12e-08M*,?,-20.2%,6.25e-08M*
CCCCNC(=O)c1c(N)n(/N=C/c2ccccn2)c2nc3ccccc3nc12,0.2%,1.3%,i,4.5%,-7.7%,i
CCOC(=O)c1[nH]c2cc(OC)c(OC)cc2c1NC(=O)CN(C)C1CCCCC1,-0.3%,3.16µM*,?,-10.3%,?,?
CC(C)c1ccc2oc(-c3ccc(NC(=O)c4ncn[nH]4)cc3)nc2c1,0.5%,20µM*,4.41e-08M*,25.1µM*,?,4.13e-08M*
COc1cccc2sc(Nc3nc(-c4ccccn4)cs3)nc12,1.7%,-25.4%,?,-15.7%,-28.3%,?
NC(=O)c1ccccc1NS(=O)(=O)Cc1ccc(Cl)cc1,-1.7%,25.1µM*,4.35e-08M*,20µM*,-5.4%,4.99e-08M*
COc1cc2c(cc1NCc1ccccn1)oc1ccccc12,3.1%,12.6µM*,i,?,?,i
Cc1nn2cc(-c3ccc(-c4ccccc4)cc3)nc2s1,-1.7%,?,?,-5.0%,5.2%,?
CC(=O)N1CCC2(CC1)CN(Cc1ccc(C#N)cc1)C2,3.3%,0.1%,i,3.5%,3.5%,i
CCOC(=O)c1c(NC(=O)c2cc(C3CC3)on2)sc2c1CCCC2,-1.3%,?,nt,-5.2%,1.8%,nt
SMILES,AID923,HSD17B inh,4-MU autofl,HADH2 inh,CRE Fsk mod,A350 autofl
COc1ccc(-n2nnc3c(=O)n(Cc4cc(C)ccc4C)cnc32)cc1,0.3%,3.2%,i,13.2%,10.3%,i
CCCCC(=O)N(C)C,-1.0%,-0.3%,nt,-1.5%,-5.3%,nt
COc1ccc2cc(CN(CCO)C(=O)c3ccc(Br)cc3)c(=O)[nH]c2c1,3.8%,-6.9%,i,4.0%,6.7%,i
CCOC(=O)C1CCCN(C(=O)CCC(=O)Nc2ccc3nc(N4CCOCC4)cc(C)c3c2)C1 (centres undefined),-0.3%,25.1µM*,1.17e-06M*,20µM*,27.5%,1.05e-06M*
CS(=O)(=O)N1CCC2(CCCN(C(=O)Nc3ccccc3)C2)CC1,1.0%,-3.4%,i,2.0%,-4.4%,i
COc1ccc2[nH]c(=O)c(CN(CCN(C)C)C(=O)NCc3ccccc3)cc2c1,0.0%,31.6µM*,2.71e-07M*,-29.8%,-4.3%,2.56e-07M*
O=C(O)CC(NCc1ccco1)C(=O)OCCc1ccccc1 (centres undefined),nt,nt,i,nt,nt,i
Cc1ccnc(N(C(=O)c2cccs2)C(=O)c2cccs2)c1,0.2%,-14.0%,1.37e-08M*,-8.5%,-14.8%,1.52e-08M*
COc1ccc(OC)c(-c2ccccc2/C=N/NS(=O)(=O)c2ccc(C)cc2)c1,-2.7%[11.5 µM],-3.2%[11.4 µM],nt,-1.7%[11.4 µM],nt,nt
CCC(C)c1ccc2oc(-c3ccc(NC(=O)c4ncn[nH]4)cc3)nc2c1 (centres undefined),-1.6%,25.1µM*,5.84e-08M*,31.6µM*,?,6.25e-08M*
COC(=O)c1ccccc1S(=O)(=O)N(Cc1cc2ccc(OC)cc2[nH]c1=O)CC1CCCO1 (centres undefined),-1.1%,?,i,31.7%,7.4%,i
CCN1CCN(c2cc(C)c3cc(NC(=O)c4ccncc4)ccc3n2)CC1,3.3%,-22.5%,nt,-10.8%,4.1%,nt
CC(C)COc1ccc(C(=O)N(Cc2ccco2)C2CCS(=O)(=O)C2)cc1 (centres undefined),1.3%,25.1µM*,1.28e-07M*,-2.4%,-4.5%,1.73e-07M*
O=C(O)c1ccccc1CN1CCC[C@@H](C(=O)O)C1,-1.0%[11.5 µM],-1.2%[11.4 µM],i,11.3%[11.4 µM],6.9%[7.6 µM],i
O=c1cnc2cnc(OCc3ccccc3)nc2n1Cc1ccc(F)cc1,1.0%,-24.6%,i,-9.3%,?,i
COc1ccc2[nH]c(C)c(CN3CCCCC3)c(=O)c2c1,-0.3%,25.1µM*,?,-18.3%,4.9%,1.06e-08M*
Fc1cccc2sc(Nc3nnc(-c4ccco4)o3)nc12,-1.7%,25.1µM*,1.35e-08M*,?,9.4%,3.86e-08M*
O=C1CCCC=C1[C@@H](O)COCc1ccccc1,0.8%[11.5 µM],0.5%[11.4 µM],nt,0.6%[11.4 µM],nt,nt
COc1ncc2ncc(=O)n(CCC#N)c2n1,-0.3%,1.8%,i,-7.5%,0.3%,i
O=c1c2ccccc2nc2sc3ccccc3n12,-1.4%,?,3.71e-08M*,-14.9%,28.0%,3.05e-08M*
COC(OC)[C@@H](C)[C@H](OC)[C@@H](C)[C@H](OC)c1ccccc1,2.9%[11.5 µM],-2.5%[11.4 µM],nt,-14.8%[11.4 µM],nt,nt
COC(=O)c1ccc(CSc2ccc3nnc(-c4cccnc4)n3n2)o1,1.7%,10.2%,nt,-11.3%,?,nt
